This note sets out measurements from article PMC4552634, “A New Set of Chemical Starting Points with Plasmodium falciparum Transmission-Blocking Potential for Antimalarial Drug Discovery” (PLoS ONE, 2015).

About 3,200 (25%) of roughly 13,000 compounds showed an effect of 50% or more. This is one part of the list.

In this assay the test system is P. falciparum stage V gametocytes. Further details: BacTiter-Glo ATP luminescence viability of purified stage V gametocytes in 384-well plates, per cent inhibition versus DMSO. The note with it: 48 h, 5 µM; inhibitor.
Consider `CCCOc1cc(O)c(-c2n[nH]c(C)c2Oc2ccccc2)cc1CC` [TCMDC-125714], for which the “% Inhibition” value is -75.18%.
Then `c1ccc(CCNc2nc(NCC(c3ccccc3)c3ccccc3)c3[nH]cnc3n2)cc1` [TCMDC-131858], with -2.796%; and `COCCn1c(-c2nc(-c3ccc(F)cc3)cnc2N)nc2ccccc21` [TCMDC-138875], with 21.39%; and `CC(C)C1C(O)=C(c2ccc3ccccc3c2)C(=O)N1Cc1ccsc1` (stereo not drawn) [TCMDC-141810], with 16.73%.
For `N#Cc1ccc(-c2ccc(C(=O)NCCCCN3CCC(c4cc(Br)c5c(c4O)CCCC5)CC3)cc2)cc1` [TCMDC-135238], the “% Inhibition” value was -99.04%.
On to `N#Cc1cc([N+](=O)[O-])ccc1-n1nc(C(N)=O)n(Cc2cccc(F)c2)c1=S` [TCMDC-134721], for which the “% Inhibition” value is reported as 80.05%.
For `CCc1ccc(C2CCN(CCCCNC(=O)c3ccc(-c4ccc(C#N)cc4)cc3)CC2)c(OCCO)c1` [TCMDC-138765], the “% Inhibition” value is reported as -6.555%.
For `COc1ccc(C(=O)C2CCN(CCCCNC(=O)c3ccc(NC(=O)c4ccc(Cl)cc4)cc3)CC2)c(OC)c1` [TCMDC-138625] the value was -32.94%; for `O=C(NCCCCN1CCC(c2ccc3c(c2OCCO)CCCC3)CC1)c1sc(-c2ccc(C(F)(F)F)cc2)nc1CO` [TCMDC-138776], 39.12%; for `O=C(Nc1cccc(-c2cccc(-c3nc4ccc(F)cc4[nH]3)c2)c1)c1ccoc1` [TCMDC-136841], 83.89%.
`COc1ccccc1C1CC(c2ccccc2)=NN1C(=O)c1ccccc1` (stereo not drawn) [TCMDC-123702]: the “% Inhibition” value was determined as 28.29%.
Then `COCCn1c(C)cc(C(=O)CN2C(=O)NC(C)(c3ccc(C(C)(C)C)cc3)C2=O)c1C` (stereo not drawn) [TCMDC-125434], with 51.6%; and `Nc1nc(F)nc2nc[nH]c12` [TCMDC-124283], with 4.967%; and `CN(C)CCOc1cc(NC(=O)Nc2ccc(-c3ccccc3)cc2)ccc1I` [TCMDC-139150], with -45.78%.
Take `NC(N)=NN=Cc1c2ccccc2c(Cl)c2c(Cl)cccc12` [TCMDC-137898]: the “% Inhibition” value is recorded as 83.04%.
Consider `Cc1cc(N[C@@H](C)C(=O)Nc2ccccc2)nc(NCCc2ccc(F)cc2)n1` [TCMDC-134798], for which the “% Inhibition” value was found to be 30.85%.
For `CCCCCCN1CCCN(Cc2ccc(C(=O)Nc3ccc(C(C)(C)C)cc3)cc2)CC1` [TCMDC-136446] the value was -5.342%; for `O=C(Nc1ccc2c(c1)CCN2C1CCN(Cc2ccc(O)cc2)C1)c1ccco1` (stereo not drawn) [TCMDC-135066], -16.31%; for `CCCCCCN1CCCN(Cc2ccc(C(=O)Nc3ccc(C(C)C)cc3)cc2)CC1` [TCMDC-136423], 90.22%.
With `CCCCCCNC(=O)C1Cc2c([nH]c3ccccc23)C2(CCN(CCc3ccccc3)CC2)N1` (stereo not drawn) [TCMDC-141085], the “% Inhibition” value was -57.94%.
Then `COc1ccc(C(=O)Nc2cc(Cl)c3c(c2)C2CCCN2CC3)cc1C(F)(F)F` (stereo not drawn) [TCMDC-139417], with -51.32%.
For `CCCC(CNCc1ccc(Cl)c(C(F)(F)F)c1)CNc1nc2ccncc2[nH]1` (stereo not drawn) [TCMDC-141057], the “% Inhibition” value came out at 56.14%.
For `Cc1cccc(CC2CC(=O)N(c3ccc([N+](=O)[O-])cc3)C2=O)c1` (stereo not drawn) [TCMDC-125732], the “% Inhibition” value was -3.627%.
For `O=S(=O)(NCCN1CCCC1)c1ccc(-c2cccc(CNCCc3cccs3)c2)s1` [TCMDC-132376] the value was 19.55%; for `COc1c(C2CCN(CCCCNC(=O)c3ccc(-c4ccc(C#N)cc4)nc3)CC2)ccc2c1CCCC2` [TCMDC-134688], -0.6168%; for `O=C(Cc1ccc(F)cc1)NC1CCN(c2ccnc3cc(Cl)ccc23)C1` (stereo not drawn) [TCMDC-133668], 7.133%.
For `O=C(Nc1cccc(-c2ccc(-c3nc4ccc(C(F)(F)F)cc4[nH]3)cc2)c1)Nc1ccc(F)c(F)c1F` [TCMDC-133224] the value was -27.79%; for `CC1CN(CC(O)Cn2c3ccc(Br)cc3c3cc(Br)ccc32)CC(C)O1` (stereo not drawn) [TCMDC-124072], 94.88%.
As for `COc1ccc(C2CC(c3cccs3)=NN2C(=O)c2ccccc2)cc1OC` (stereo not drawn) [TCMDC-123755], the “% Inhibition” value is listed as -49.1%.
Then `NCC1(c2nc(-c3ccc(Cl)c(O)c3)c(-c3ccncc3)[nH]2)CCCCC1` [TCMDC-141154], with 57.41%.
For `Cc1cc2c(cc1Cl)N(C(=O)Nc1cc(F)cc(-c3cncnc3)c1)CC2` [TCMDC-139052] the value was -4.717%.
For the compound `COc1ccc2nccc(N3CCC(O)(CCNCc4ccc5c(n4)NC(=O)CO5)CC3)c2n1` [TCMDC-134564], the “% Inhibition” value is listed as -10.39%.
For `CC(C)(C)C1CCc2nc(N)nc(N)c2C1` (stereo not drawn) [TCMDC-137954] the value was 82.06%.
On to `Cc1ccc(O)cc1Nc1ccnc2cc(-c3cccc(CNCCS(C)(=O)=O)c3)ccc12` [TCMDC-138472], for which the “% Inhibition” value is recorded as -16.38%.
Turning to `CN1CCN(CC(=O)Nc2ccc(-c3ccc(-c4nc5ccccc5[nH]4)cc3)cc2)CC1` [TCMDC-136979], the “% Inhibition” value came out at -9.366%.
For `Nc1nc(N)c2c(Oc3cccnc3)cccc2n1` [TCMDC-137990] the value was -4.996%.
Regarding `Cc1ccc(Cl)cc1N1CCN(CCCNC(=O)C2CCN(c3nc4ccccc4[nH]3)CC2)CC1` [TCMDC-124405], the “% Inhibition” value is recorded as 57.08%.
As for `O=C(/C=C/c1ccc(Cl)c(Cl)c1)NCCCCCCN1CCCN(C(=O)Nc2ccc(Cl)c(C(F)(F)F)c2)CC1` [TCMDC-135935], the “% Inhibition” value was determined as 84.32%.
Then `CCN1CCC(N(Cc2ccc(-c3ccc(C(F)(F)F)cc3)cc2)C(=O)Cn2c(SCc3cccc(F)c3F)cc(=O)c3ccccc32)C1` (stereo not drawn) [TCMDC-141301], with 106.2%; and `CN(C)Cc1cc2c(O)c(Cc3ccccc3)ccc2o1` [TCMDC-124091], with 7.975%; and `CC1CCN(Cc2c(O)ccc3c(=O)c(-c4nc5ccccc5s4)c(N)oc23)CC1` [TCMDC-124313], with 12.71%.
Then `O=C(Nc1ccc(-c2nc3ccccc3[nH]2)cc1)c1cccc(S(=O)(=O)N2CCOCC2)c1` [TCMDC-125263], with -3.664%.

Broadly, the % Inhibition is the drop in the measured response relative to a control, in per cent.
